# G9a block: G9a (human) methyltransferase inhibition. G9a H3K9 monomethylation, AlphaScreen, 2 h. Potency, µM (titrated, usually from 102 µM), for the others: at the highest dose activity, negative = inhibition, hits mostly inhibitors. hit rate 8.8% among 350,000; further: on the % scale 0 is the no-effect control and ±100 the full control effect; nearly all actives have a fitted effect of over 75% in size
#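 Signal arises when biotinylated H3K9 peptide, once monomethylated, bridges streptavidin donor and antibody-captured acceptor beads. Enzyme at 20 nM was preincubated 15 min with test compounds; peptide 500 nM and SAM 20 uM then reacted for 2 h.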
# VDR inh: vitamin D3 receptor (human) inhibition | Potency, µM, without a hit: max response, negative = inhibition, hits mostly inhibitors | P11473 | hit rate 0.93% among 400,000 | VDR-SRC2-3 peptide fluorescence polarization, 2 h | AID 504847; further: on the % scale 0 is the no-effect control and ±100 the full control effect
#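 Inhibition of the VDR/SRC2-3 peptide interaction is quantified by fluorescence polarization. Compounds (23 nl, pintool) incubate with the reagents for 2 hours at ambient room temperature.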
# PLK1 PBD block: PLK1 (human) polo-box domain binding inhibition | P53350 | Plk1 PBD binding of FITC phosphopeptide, fluorescence polarization | Potency, µM, for inactives: max response, negative = inhibition, usual class: inhibitors | hit rate 2.8% among 360,000 | AID 720504; further: series mostly up to about 57 µM; on the % scale 0 is the no-effect control and ±100 the full control effect; nearly all actives have a fitted effect of over 65% in size
# HP1b chromo inh: blocks HP1-beta chromodomain binding to methylated histone tails | P83916 | AlphaScreen HP1-beta / biotin-H3K9me3 peptide binding | Potency, µM (series often up to 114 µM), without a hit: at the highest dose activity change, negative = inhibition, hits mostly inhibitors | hit rate 0.56% among 390,000 | AID 540317; further: nearly all actives have a fitted effect of over 70% in size
#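 Compound inhibition of the preformed complex between 50 nM HP1-beta and 50 nM biotinylated H3K9me3 peptide was read by AlphaScreen. Buffer was PBS pH 7.4 with 0.01% Tween-20. Incubations ran 30 min at room temperature, with 10 ug/mL donor/acceptor beads.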
# JMJD2A Tudor: JMJD2A Tudor domain (human) inhibition | O75164 | AlphaScreen JMJD2A-Tudor / H3K4me3 peptide binding | Potency, µM (top dose mostly 114 µM), for the others: top-dose activity change, negative = inhibition, usual class: inhibitors | hit rate 4.4% among 390,000 | AID 504339; further: on the % scale 0 is the no-effect control and ±100 the full control effect; nearly all actives have a fitted effect of over 50% in size
# Target sequence (O75164 whole entry, looked up, the tested form may be a part): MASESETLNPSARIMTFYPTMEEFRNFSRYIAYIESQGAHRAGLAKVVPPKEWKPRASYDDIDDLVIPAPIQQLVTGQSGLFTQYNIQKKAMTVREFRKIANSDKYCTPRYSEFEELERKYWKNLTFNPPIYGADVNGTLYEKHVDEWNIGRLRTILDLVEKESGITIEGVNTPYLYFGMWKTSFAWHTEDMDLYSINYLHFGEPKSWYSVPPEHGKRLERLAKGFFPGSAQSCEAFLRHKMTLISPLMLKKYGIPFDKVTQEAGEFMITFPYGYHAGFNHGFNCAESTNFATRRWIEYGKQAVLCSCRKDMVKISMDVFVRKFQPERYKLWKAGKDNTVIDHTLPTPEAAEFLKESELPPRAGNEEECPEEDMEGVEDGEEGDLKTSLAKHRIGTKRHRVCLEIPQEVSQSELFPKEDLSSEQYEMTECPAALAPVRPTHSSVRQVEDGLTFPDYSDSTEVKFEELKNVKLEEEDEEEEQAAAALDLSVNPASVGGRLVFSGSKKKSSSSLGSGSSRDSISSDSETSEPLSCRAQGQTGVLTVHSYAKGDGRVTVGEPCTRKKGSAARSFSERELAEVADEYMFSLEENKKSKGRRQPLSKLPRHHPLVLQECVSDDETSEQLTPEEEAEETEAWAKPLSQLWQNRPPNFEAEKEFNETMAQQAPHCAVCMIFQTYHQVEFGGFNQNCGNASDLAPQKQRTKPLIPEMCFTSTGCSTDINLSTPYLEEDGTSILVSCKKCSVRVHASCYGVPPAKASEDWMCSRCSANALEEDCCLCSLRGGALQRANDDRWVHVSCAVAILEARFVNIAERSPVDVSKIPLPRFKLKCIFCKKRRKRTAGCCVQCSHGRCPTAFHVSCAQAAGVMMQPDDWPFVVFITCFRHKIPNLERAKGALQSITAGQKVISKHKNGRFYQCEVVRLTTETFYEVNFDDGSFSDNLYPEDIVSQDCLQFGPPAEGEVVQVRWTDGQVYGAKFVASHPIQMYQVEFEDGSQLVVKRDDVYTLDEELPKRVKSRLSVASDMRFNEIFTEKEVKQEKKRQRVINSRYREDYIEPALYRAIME
# BAZ2B inh: BAZ2B (human) inhibition; Q9UIF8; AlphaScreen BAZ2B-H3K14Ac peptide displacement; Potency, µM (series often up to 114 µM), inactives show at the highest dose activity change, negative = inhibition, usual class: inhibitors; hit rate 4.4% among 360,000; further: on the % scale 0 is the no-effect control and ±100 the full control effect; nearly all actives have a fitted effect of over 60% in size
#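 Compounds, titrated to a top concentration of 110 uM, were incubated 30 min at room temperature with preformed BAZ2B/acetyl-K14 H3 peptide complex (50 nM each). Proximity signal was measured by AlphaScreen after 20 min with beads.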
# * marks the source's active call; other numbers are inactive results; ? = inconclusive; · = no result given; [ ] = remark or other dose. Rows were chosen to be rich in hits. Some 11% of all compounds tested hit in one or more screens of this group. The call rests on the fitted dose curve; in most records, active means well fitted curve in the direction sought with a large enough effect; inconclusive means small, poorly fitted or top-dose-only effect, or another doubt; inactive means no such curve, though single readings can be large; an effect the other way counts as inactive or inconclusive. Potency means the concentration at half of the fitted maximal effect.
SMILES,G9a block,VDR inh,PLK1 PBD block,HP1b chromo inh,JMJD2A Tudor,BAZ2B inh
Cc1c(N=Nc2c(-c3ccc([N+](=O)[O-])cc3)[nH]n(C(N)=S)c2=O)cccc1[N+](=O)[O-],50.1µM*,-4.5%,?,?,?,?
CCOc1ccc(C(=S)N2CCOCC2)cc1OCC,31.6µM*,-24.4%,?,-24.0%,-10.9%,7.8%
CC(=O)c1ccc(NC(=S)NNC(=O)c2ccncc2)cc1,?,-7.2%,-3.0%,-4.4%,?,-2.3%
Cc1ccc(NC(=S)/C(=C(\[O-])c2ccc(C)c([N+](=O)[O-])c2)[n+]2ccccc2)cc1C,?,·,·,·,·,56.2µM*
O=[N+]([O-])c1ccc(-c2csc(NN=C3CCCC3)n2)cc1,50.1µM*,-4.0%,-12.5%,18.4%,-27.7%,-1.2%
O=C(/C=C/c1ccco1)Oc1ccc(C(=S)N2CCOCC2)cc1,?,?,11.9µM*,-19.6%,17.8µM*,-34.2%
O=C(O)CCN1C(=O)/C(=C\c2ccncc2)SC1=S,56.2µM*,-6.8%,0.1%,33.5%,-1.4%,-23.0%
O=C(CN1CCN(Cc2cccc(F)c2)CC1)NCc1ccccc1,28.0%,-9.9%,-9.4%,0.7%,-11.7%,-19.7%
NC(=O)c1c(NC(=O)C2CCCO2)sc2c1CCC2 (stereo not drawn),7.1%,-6.1%,-4.3%,13.0%,-23.7%,2.8%
S=c1[nH]nc(COc2ccc(Cl)cc2)n1Cc1ccco1,3.55µM*,-2.9%,?,?,?,?
C=CCn1c(C(CC)CC(C)(C)O)n[nH]c1=S (stereo not drawn),-1.7%[59 µM],6.8%,-1.2%,·,-16.1%,-38.7%
Cc1cc(O)c(C(c2ccc(Cl)cc2)N2CCN(c3ccccc3)CC2)c(=O)n1Cc1ccco1 (stereo not drawn),?,9.8%,·,15.6%[57 µM],-32.5%,-25.0%
COc1cccc(-c2nccc(N(C)Cc3ccco3)n2)c1,5.1%[0.501 µM],35.5µM*,·,·,·,·
O=C(CC1(O)C(=O)Nc2ccccc21)c1cccc(Br)c1 (stereo not drawn),-3.0%[59 µM],-29.1%,?,16.3%,7.4%[57.1 µM],2.4%
COc1ccc(/C=C/C(=O)NC(=S)Nc2ccc(S(=O)(=O)Nc3ccc(OC)nn3)cc2)cc1,?,5.2%,-24.6%,-17.4%,-21.4%,-24.0%
O=C1NC(C(=O)O)=CC(c2ccc([N+](=O)[O-])cc2)N1 (stereo not drawn),8.91µM*,-26.4%,-3.8%,11.1%[57 µM],17.8µM*,?
CCCCC(=O)Nc1sc(C(=O)N(CC)CC)c(C)c1C(=O)OC,2.24µM*,22.4µM*,4.74µM*,?,70.8µM*,-17.7%
C=CCn1c(C(CC(C)C)CC(C)O)n[nH]c1=S (stereo not drawn),28.2µM*,1.8%,-22.6%,-23.4%,8.91µM*,-0.6%
O=C(CN1c2ccccc2Sc2ccccc21)NNC(=S)Nc1ccc(Cl)cc1,28.2µM*,2.2%,-13.2%,?,?,?
CCOC(=O)c1oc2cccc(OCC(O)CNC(C)C)c2c1C (stereo not drawn),?,-4.4%,-14.1%,5.1%,-13.5%,-24.2%
COc1ccc(OCCN2C(=O)c3ccccc3C2=O)c([N+](=O)[O-])c1,·,-3.3%,-6.2%,38.7%,-20.5%,-7.4%
CC(C)OC(=O)CSc1nnc(-c2cnccn2)n1Cc1ccco1,-35.9%[59 µM],-2.8%,-8.9%,22.6%,-21.5%,?
Cc1ccc(S(=O)(=O)/N=C2/NC(=O)/C(=C\c3ccco3)S2)cc1,39.8µM*,-27.7%,?,-0.3%,-31.3%,-13.3%
Fc1cc(F)c(F)c(SCn2cc(Br)cn2)c1F,11.7%,-2.8%,-2.1%,54.5%,22.1%,15.1%
COc1ccc2ccccc2c1CN1CCN(C)CC1,-30.4%[59 µM],7.3%,-2.3%,25.3%,27.8%,-29.1%
CCOc1ccccc1NC(=O)C(NS(=O)(=O)c1ccc2c(c1)CCC(=O)N2)c1ccccc1 (stereo not drawn),-19.6%[59 µM],-1.7%,·,14.2%,-18.2%,-22.8%
Cc1noc(C)c1S(=O)(=O)N(C)C[C@H]1OCc2cnnn2CCCC(=O)N([C@H](C)CO)C[C@H]1C,·,·,-8.1%,·,·,·
CCOC(=O)c1ccc(NC(=O)c2cc3cc(C)ccc3n2C)cc1,2.8%[59 µM],5.8%,·,55.0%,-3.6%,-0.3%

# Screens deposited in PubChem by National Center for Advancing Translational Sciences (NCATS).
